# Assay results as given in PubChem BioAssay.
# Active and inactive are the calls of the source.
# Key:
# [1] = optical density shifts of acrAB sulA E. coli – strain DRC41, OD650, 48 h, E. coli filamentation inducer project, primary screen (AID 1152); conditions: higher = more signal, called active from +8 up or from −8 down;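 further: E. coli MC1000 strain DRC41 lacking acrAB efflux pump and sulA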
# [2] = probe aLefty1 binding on compound microarray – biochemical, small-molecule microarray, 635/667 nm fluorescence, primary screen (AID 1153); conditions: higher = more signal;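 further: score merges spot fluorescence with signal-to-noise ratio from the scanned slide images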
# [3] = plasmodial surface anion channel blockers, osmotic lysis – cell-based, P. falciparum Indochina, OD700, 1 h, primary screen (AID 1154); conditions: P. falciparum Indochina infected RBC osmotic lysis, higher = more signal, called active from +8 up or from −8 down
# [4] = plasmodial surface anion channel blockers, osmotic lysis – cell-based, P. falciparum Indochina, OD700, 2 h, primary screen (AID 1155);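 further: lysis reports solute entry through the parasite surface anion channel PSAC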; conditions: P. falciparum Indochina infected erythrocytes, higher = more signal, called active from +8 up or from −8 down
# [5] = changes in parasitized red cell lysis, either direction – P. falciparum Indochina, OD700, 3 h, PSAC antagonist project, primary screen (AID 1156); conditions: P. falciparum-infected erythrocytes, osmotic lysis, higher = more signal, called active from +8 up or from −8 down
# [6] = plasmodial surface anion channel blockers, osmotic lysis – cell-based, P. falciparum Indochina, OD700, 18 h, primary screen (AID 1157); conditions: P. falciparum Indochina infected erythrocytes, osmotic lysis OD700, 18 h; higher = more signal, called active from +8 up or from −8 down
# [7] = S6 kinase pathway phospho-S6 level changes – cell-based, A549, cytoblot, luminescence, serum-stimulated, primary screen (AID 1158); conditions: 5 h, higher = more signal;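 further: serum-stimulated A549 lung adenocarcinoma cells; signal is phosphorylated S6 detected by cytoblot immunostaining with HRP secondary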
# [8] = target: NADPH oxidase 2 (Homo sapiens) (UniProt P04839); experiment: compounds shifting NOX2 Amplex Red fluorescence – cell-based, HEK293-NOX2, PMA-stimulated, NOX inhibitor project, primary screen (AID 1159); conditions: 45 min, higher = more signal, called active from +8 up or from −8 down; further: test concentration not given here
# NADPH oxidase 2 (Homo sapiens), sequence (P04839 whole entry, looked up): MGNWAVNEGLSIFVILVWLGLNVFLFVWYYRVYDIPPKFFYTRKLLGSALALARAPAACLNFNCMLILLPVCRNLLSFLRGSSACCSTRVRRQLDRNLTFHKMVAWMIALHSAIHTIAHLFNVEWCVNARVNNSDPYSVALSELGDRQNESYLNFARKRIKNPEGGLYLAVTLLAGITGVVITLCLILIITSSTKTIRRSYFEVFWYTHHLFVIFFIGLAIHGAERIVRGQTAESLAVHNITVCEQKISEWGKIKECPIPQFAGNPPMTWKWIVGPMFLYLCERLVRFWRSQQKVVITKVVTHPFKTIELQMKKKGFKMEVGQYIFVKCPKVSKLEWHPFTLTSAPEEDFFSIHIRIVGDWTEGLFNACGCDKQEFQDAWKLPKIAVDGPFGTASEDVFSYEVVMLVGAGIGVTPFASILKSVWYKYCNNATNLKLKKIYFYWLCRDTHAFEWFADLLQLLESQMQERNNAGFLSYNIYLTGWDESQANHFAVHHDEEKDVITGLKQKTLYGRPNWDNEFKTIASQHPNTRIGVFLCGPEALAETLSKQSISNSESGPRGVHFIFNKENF
# [9] = target: NADPH oxidase 4 (Homo sapiens) (UniProt Q9NPH5); experiment: compounds shifting NOX4 Amplex Red fluorescence – cell-based, HEK293-NOX4, tetracycline-induced, NOX inhibitor project, primary screen (AID 1160); conditions: HEK293-NOX4, Amplex Red H2O2 fluorescence, 45 min; higher = more signal, called active from +8 up or from −8 down
# NADPH oxidase 4 (Homo sapiens), sequence (Q9NPH5 whole entry, looked up): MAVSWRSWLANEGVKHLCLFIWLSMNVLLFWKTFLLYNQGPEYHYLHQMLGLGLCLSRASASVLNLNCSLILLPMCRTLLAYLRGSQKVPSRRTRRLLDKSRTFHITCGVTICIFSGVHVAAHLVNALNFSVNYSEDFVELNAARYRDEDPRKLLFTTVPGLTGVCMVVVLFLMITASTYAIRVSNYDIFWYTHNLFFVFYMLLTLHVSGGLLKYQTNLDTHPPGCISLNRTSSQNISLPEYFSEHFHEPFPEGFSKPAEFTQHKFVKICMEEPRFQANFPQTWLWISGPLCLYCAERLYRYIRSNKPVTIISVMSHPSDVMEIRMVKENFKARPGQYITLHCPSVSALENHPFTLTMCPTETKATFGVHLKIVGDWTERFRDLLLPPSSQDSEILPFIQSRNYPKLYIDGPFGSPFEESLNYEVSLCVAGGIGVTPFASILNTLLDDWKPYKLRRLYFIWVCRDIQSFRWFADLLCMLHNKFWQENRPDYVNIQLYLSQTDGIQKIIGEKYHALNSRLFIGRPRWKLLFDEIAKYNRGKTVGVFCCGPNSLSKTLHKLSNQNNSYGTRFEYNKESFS
# [10] = target: NADPH oxidase 5 (Homo sapiens) (UniProt Q96PH1); experiment: compounds shifting NOX5 Amplex Red fluorescence – cell-based, HEK293-NOX5, NOX inhibitor project, primary screen (AID 1161); conditions: HEK293-NOX5, ionomycin, 45 min, higher = more signal
# NADPH oxidase 5 (Homo sapiens), sequence (Q96PH1 whole entry, looked up): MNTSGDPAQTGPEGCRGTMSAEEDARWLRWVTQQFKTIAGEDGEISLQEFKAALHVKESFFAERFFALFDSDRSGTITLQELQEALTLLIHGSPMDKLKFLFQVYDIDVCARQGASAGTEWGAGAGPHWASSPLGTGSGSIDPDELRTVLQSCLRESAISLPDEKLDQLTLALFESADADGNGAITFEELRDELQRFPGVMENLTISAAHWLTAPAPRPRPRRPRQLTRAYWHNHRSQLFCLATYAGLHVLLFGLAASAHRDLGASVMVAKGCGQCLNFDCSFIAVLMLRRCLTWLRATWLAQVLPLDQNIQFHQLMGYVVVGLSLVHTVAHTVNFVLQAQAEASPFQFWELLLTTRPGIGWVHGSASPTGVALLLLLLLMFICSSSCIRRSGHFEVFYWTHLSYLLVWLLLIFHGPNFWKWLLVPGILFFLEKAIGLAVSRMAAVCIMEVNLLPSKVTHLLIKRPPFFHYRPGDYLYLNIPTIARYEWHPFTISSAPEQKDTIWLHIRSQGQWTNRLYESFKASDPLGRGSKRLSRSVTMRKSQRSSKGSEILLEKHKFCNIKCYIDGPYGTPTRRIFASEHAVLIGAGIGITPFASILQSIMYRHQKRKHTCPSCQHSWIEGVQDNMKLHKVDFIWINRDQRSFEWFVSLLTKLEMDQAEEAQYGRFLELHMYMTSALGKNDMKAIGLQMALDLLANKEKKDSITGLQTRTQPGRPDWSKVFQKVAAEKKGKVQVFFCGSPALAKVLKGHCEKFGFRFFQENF
# [11] = compound effects on lung adenocarcinoma cell viability – A549, calcein-AM fluorescence, 48 h, basal, profiling panel (AID 1162); conditions: higher = more signal; further: test concentration not given here
# [12] = compound effects on differentiated 3T3-L1 adipocyte viability – cell-based, 3T3-L1 adipocytes, calcein-AM fluorescence, 48 h, basal, profiling panel (AID 1163); conditions: 3T3-L1 adipocytes viability, higher = more signal; further: test concentration not given here
# [13] = compound effects on hepatocellular carcinoma cell viability – HepG2, calcein-AM fluorescence, 48 h, basal, profiling panel (AID 1164); conditions: higher = more signal; further: test concentration not given here
# [14] = compound effects on multiple myeloma cell viability – MM1S, calcein-AM fluorescence, 48 h, basal, profiling panel (AID 1165); conditions: higher = more signal; further: test concentration not given here
# [15] = calcein-AM signal in unstimulated myeloma cells – cell-based, calcein-AM fluorescence, 48 h, PK04 Diversity Set, profiling panel (AID 1166); conditions: RPMI8226 myeloma viability, higher = more signal;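 further: cells grown under basal conditions without added stimulus; test concentration not given here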
# [16] = JC-1 mitochondrial signal, unstimulated HepG2 cells – cell-based, JC-1 fluorescence, 24 h, 100 nL compound, profiling panel (AID 1167); conditions: HepG2 mitochondrial potential, higher = more signal; further: test concentration not given here
# [17] = JC-1 mitochondrial signal, unstimulated adipocytes – cell-based, JC-1 fluorescence, 3T3-L1 adipocytes, 24 h, 100 nL compound, profiling panel (AID 1168); conditions: JC-1 mitochondrial fluorescence, higher = more signal, called active from +8 up or from −8 down; further: test concentration not given here
# [18] = JC-1 mitochondrial signal, unstimulated myeloma cells – cell-based, JC-1 fluorescence, RPMI8226, 24 h, 100 nL compound, profiling panel (AID 1169); conditions: JC-1 mitochondrial potential fluorescence, higher = more signal; further: test concentration not given here
# [19] = JC-1 mitochondrial signal, unstimulated MM1S myeloma – cell-based, JC-1 fluorescence, 24 h, 100 nL compound, profiling panel (AID 1170); conditions: MM1S mitochondrial potential, higher = more signal; further: test concentration not given here
# [20] = resazurin metabolic signal in A549 cells – cell-based, resazurin fluorescence, 24 h, PK04 Diversity Set, profiling panel (AID 1171); conditions: A549 viability, higher = more signal, called active from +8 up or from −8 down; further: test concentration not given here
SMILES,z-score [1],composite z-score [2],z-score [3],z-score [4],z-score [5],z-score [6],z-score [7],z-score [8],z-score [9],z-score [10],z-score [11],z-score [12],z-score [13],z-score [14],z-score [15],z-score [16],z-score [17],z-score [18],z-score [19],z-score [20]
CCN1C(=O)[C@H]2[C@H]3[C@H](O)[C@H](O)CC(=NOC[C@H]4O[C@H](c5ccccc5)C=C[C@@H]4Oc4ccc(OC)cc4)[C@@H]3CC[C@H]2C1=O,0.575 (inactive),0.171,10.7 (active),1.65 (inactive),0.622 (inactive),0.809 (inactive),-0.763,0.863 (inactive),0.91 (inactive),0.456,0.964,-0.471,0.644,-1.98,-2.23,-0.627,0.0264 (inactive),-1.24,-0.409,-0.531 (inactive)
CO[C@H](C1CCCCC1)[C@H](C)C=CCC(=O)OCCCc1ccccc1,0.101 (inactive),-0.194,1.56 (inactive),0.726 (inactive),-1.17 (inactive),0.22 (inactive),-0.285,0.435 (inactive),-3.56 (inactive),-2.56,0.19,-0.518,-0.0782,-0.237,0.182,0.639,-0.249 (inactive),0.773,-0.199,0.301 (inactive)
CC(CCN1CCCCc2nc(C)c(C)cc21)=NO[C@@H](C)c1cn([C@H](CO)Cc2ccccc2)nn1,0.72 (inactive),0.0618,2.04 (inactive),0.32 (inactive),0.729 (inactive),0.367 (inactive),-0.11,-2.09 (inactive),-0.106 (inactive),-0.199,0.455,-0.374,0.0163,0.313,0.307,-1.33,-0.151 (inactive),0.878,-0.859,-0.32 (inactive)
C=CC1=C[C@H](O)[C@@H]2O[C@@H]2C12OCCCO2,0.104 (inactive),-0.275,-0.179 (inactive),0.191 (inactive),-0.264 (inactive),-0.121 (inactive),-0.495,-1.11 (inactive),0.617 (inactive),0.629,-0.375,-0.564,-0.0684,-0.705,0.265,-0.977,-0.729 (inactive),-0.371,-0.361,0.0527 (inactive)
CO[C@H]1COC(=O)CC=C[C@@H](C)[C@H](OC)COC(=O)[C@@H]2CCCN2C(=O)CC=C[C@@H]1C,0.544 (inactive),0.114,-0.0903 (inactive),-0.289 (inactive),-0.32 (inactive),-0.0159 (inactive),1.14,0.833 (inactive),0.196 (inactive),0.0432,0.976,0.308,-0.259,0.491,-0.394,0.0843,-0.0391 (inactive),-0.83,1.22,0.572 (inactive)
CCOC(=O)[C@H](CC(C)C)NC(=O)CCC1CC(OC(=O)NCc2ccc3c(c2)OCO3)CC2(CCCC(COC(=O)NCCCN3CCCC3=O)O2)O1 (stereo not given in full),0.015 (inactive),0.0004,1.08 (inactive),0.448 (inactive),-0.447 (inactive),0.003 (inactive),0.375,0.242 (inactive),0.187 (inactive),0.32,0.526,-0.268,-0.106,-0.181,0.514,0.553,0.875 (inactive),-0.838,-0.328,0.142 (inactive)
CCN1C(=O)[C@H]2[C@H]3[C@H](O)[C@H](O)CC(=O)[C@H]3CC[C@H]2C1=O,0.115 (inactive),-0.0603,-0.0957 (inactive),0.143 (inactive),-0.669 (inactive),0.0097 (inactive),-0.276,-0.676 (inactive),0.471 (inactive),-0.156,0.0697,0.015,-0.0937,0.14,-1.17,-0.531,-0.386 (inactive),-0.0768,0.816,0.26 (inactive)
CO[C@@H]1C=CCC(=O)N2CCC[C@H]2C(=O)OC[C@@H](C)C(=O)OC[C@H]1C,1.12 (inactive),0.154,0.0026 (inactive),0.155 (inactive),0.335 (inactive),0.181 (inactive),0.467,-0.805 (inactive),0.766 (inactive),0.147,0.623,0.244,1.17,0.138,-0.267,0.848,0.00578 (inactive),-0.257,0.269,0.585 (inactive)
CCOC(=O)NN=C1C[C@@H](O)[C@@H](O)[C@@H]2[C@@H]3C(=O)N([C@@H](C)c4ccccc4)C(=O)[C@@H]3CC[C@H]12,0.0575 (inactive),0.119,0.65 (inactive),0.452 (inactive),-0.011 (inactive),0.378 (inactive),-0.34,1.35 (inactive),0.67 (inactive),-0.657,-0.0339,-0.584,-0.102,0.136,-0.177,-0.39,0.29 (inactive),0.104,-0.476,-0.193 (inactive)
O=C1C[C@@H](O)[C@@H](O)[C@@H]2[C@@H]3C(=O)N(C[C@@H]4CCCO4)C(=O)[C@@H]3CC[C@H]12,0.555 (inactive),-0.0969,0.651 (inactive),0.461 (inactive),-0.406 (inactive),0.376 (inactive),-0.0289,-0.453 (inactive),-0.111 (inactive),-0.0473,-0.232,-0.42,0.614,0.136,0.433,0.446,0.763 (inactive),-0.131,-0.586,-0.747 (inactive)
C=C(C)C(=O)OCC1CN2[C@@H](CC[C@@H](C)[C@@H]2c2ccc(Br)cc2)C(=O)O1 (stereo not given in full),-0.949 (inactive),0.183,3.23 (inactive),0.672 (inactive),0.189 (inactive),0.491 (inactive),-0.48,-0.0685 (inactive),-0.149 (inactive),-0.475,-0.0348,-0.518,-0.442,0.151,0.0247,0.684,-0.614 (inactive),-0.863,0.169,0.789 (inactive)
CC(C)=CCCC(C)=CCON=C1C[C@@H](O)[C@@H](O)[C@@H]2[C@@H]3C(=O)N(Cc4ccccc4)C(=O)[C@@H]3CC[C@@H]12,-0.0866 (inactive),-0.241,0.391 (inactive),0.239 (inactive),0.0336 (inactive),-0.0646 (inactive),-0.444,0.0415 (inactive),0.836 (inactive),-0.0355,0.123,-0.827,-1.45,0.732,0.107,0.786,0.199 (inactive),-0.11,-0.689,0.708 (inactive)
CCC=CCCC(OC(=O)c1ccc(Br)cc1)C1=CCCCC1=O (stereo not given),-0.686 (inactive),-0.3,3.4 (inactive),0.626 (inactive),-0.0019 (inactive),-0.366 (inactive),0.86,-0.126 (inactive),-0.534 (inactive),-3.12,-0.211,-0.648,-0.805,-3.68,-3.51,-1.12,-0.711 (inactive),-0.449,-1.97,0.863 (inactive)
CCOC(=O)[C@H](CC(C)C)NC(=O)CCC1CC(OC(=O)NCCc2ccc(F)cc2)CC2(CCCC(COC(=O)NCCc3ccccc3OC)O2)O1 (stereo not given in full),-0.501 (inactive),-0.0603,-1.58 (inactive),-0.344 (inactive),-0.17 (inactive),-0.142 (inactive),-0.0491,0.00967 (inactive),0.15 (inactive),-0.0222,0.239,-0.227,-0.204,-1.35,-1.41,0.481,0.293 (inactive),-0.106,-0.878,-0.311 (inactive)
CCOC(=O)[C@H](Cc1ccccc1)NC(=O)CCC1CC(OC(=O)NCc2cccc3ccccc23)CC2(CCCC(COC(=O)NCc3cccc(C(F)(F)F)c3)O2)O1 (stereo not given in full),0.263 (inactive),-0.0984,18.5 (active),2.83 (inactive),0.654 (inactive),0.493 (inactive),-0.283,0.402 (inactive),0.0385 (inactive),-0.162,1.84,-0.244,1.14,-0.709,0.607,3.94,0.918 (inactive),-0.284,-0.868,-0.106 (inactive)
COC(=O)[C@@H]1CC[C@H](C)[C@@H](c2ccc(C)cc2)N1C(=O)c1ccc(C=NOC[C@@H](C)[C@H](OCc2ccccc2)C(C)C)cc1,-1.07 (inactive),-0.18,1.25 (inactive),-1.62 (inactive),-0.467 (inactive),-1.35 (inactive),2.57,-1.28 (inactive),-0.428 (inactive),0.388,0.188,0.903,2.13,-0.168,-0.0791,1.6,-0.483 (inactive),-0.998,-1.01,-1.19 (inactive)
CCCCC#C[C@@H]1C=C[C@H](Oc2ccc(C(=O)OC)cc2)[C@@H](COC(=O)OCC)O1,0.0015 (inactive),-0.0559,5.53 (inactive),1.38 (inactive),0.77 (inactive),0.0033 (inactive),0.164,1.82 (inactive),0.725 (inactive),1.03,-1.07,0.416,-3.26,-3.56,-3.46,-0.918,0.281 (inactive),-0.614,-1.95,0.313 (inactive)
